Over roughly 68,000 sequences, “fluorescence intensity (a.u.)” has its median near 9,100; the highest 2% begin near 16,000. Only a selection was taken, and the highest values are over-represented in it overall.

The target of the test is OsWRKY34 (Oryza sativa, UniProt Q0JBA9 1-250). The test is described as follows: protein-binding microarray (RPBM); PBS, 2% BSA, 51.3 ng/ul salmon testes DNA, 50 uM zinc acetate, 200 nM TF, 25 C, 1 h; high values mean tight binding. To be noted: protein: recombinant; tags: N-terminal polyhistidine and DsRed monomer fusion (pET32a); label: CyDye5-dUTP incorporated in the synthesized complementary strand; 3' TTTTT single-stranded linker to array surface; dsDNA, one strand shown. A digest of the protocol: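 An Axon 4000B scanner gave the binding signal as per-feature fluorescence intensity in arbitrary units. This followed washing of a custom Agilent array that had been incubated for 1 h at 25 °C with 200 nM protein in PBS, 2% BSA, salmon testes DNA and 50 µM zinc acetate. The proteins were transcription factors fused at the N-terminus to polyhistidine and DsRed, expressed in E. coli BL21-CodonPlus and purified on Ni–NTA.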
OsWRKY34, sequence (Q0JBA9 entry or part of it): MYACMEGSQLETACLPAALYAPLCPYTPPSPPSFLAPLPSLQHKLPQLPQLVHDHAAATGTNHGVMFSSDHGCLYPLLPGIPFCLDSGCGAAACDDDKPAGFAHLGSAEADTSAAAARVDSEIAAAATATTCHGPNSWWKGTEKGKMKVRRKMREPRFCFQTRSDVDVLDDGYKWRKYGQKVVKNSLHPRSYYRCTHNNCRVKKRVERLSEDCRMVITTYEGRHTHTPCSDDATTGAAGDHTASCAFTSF
“ACATCCTTCTGGGTTGATTTTTTTCTATAGAGGGGTAGGTCGGAGTCACCTAGTGCAG”: the binding signal was 8590 fluorescence intensity (a.u.).
For the sequence “AATTCTCGTCTTCTCGGAGGTTTCTGAGGGGAGGGAGAGGCGGAGTCACCTAGTGCAG”, the binding signal is 8480 fluorescence intensity (a.u.).
Take “AGGAGGTGGTATTATTTTTTTTTTGGTAGAGAGGGGAGGGCGGAGTCACCTAGTGCAG”: the binding signal was 16500 fluorescence intensity (a.u.).
The same measure for “ACTTCTTCTACGTGATTTCCTGATTCGCCTCATCCGCTTCCGGAGTCACCTAGTGCAG”: 9060 fluorescence intensity (a.u.).
“AGGGAGGGAGGGAGGAGGAAGGAGGACTGACATGTGGGCCCGGAGTCACCTAGTGCAG”: the binding signal was 9250 fluorescence intensity (a.u.).
The value for “ATCCTGCGATTCCACCATATCCAATCCTCGTATCTTGGGTCGGAGTCACCTAGTGCAG” was 8310 fluorescence intensity (a.u.).
The value for “AAGATTCTTCTCTTCGTCGACGACCCGGCCTCTCGCTCTCCGGAGTCACCTAGTGCAG” was 9630 fluorescence intensity (a.u.); that for “TTGATTTTTTTAGCACATGTTTGACCGTTCGTCTTATTAACGGAGTCACCTAGTGCAG” was 13200 fluorescence intensity (a.u.); that for “TGATTTGCGCGAGGGTTTGGTTTGGTTTGGTTTGAGTCGACGGAGTCACCTAGTGCAG” was 19200 fluorescence intensity (a.u.).
The same measure for “TTGTGTATTGGTGCTGTCGGTGCATGGGTGGTGGTTTTTTCGGAGTCACCTAGTGCAG”: 20700 fluorescence intensity (a.u.); for “GTACTATGTATTGTCCCATCGTTGTATAGGTTGGTTTTTTCGGAGTCACCTAGTGCAG”: 8240 fluorescence intensity (a.u.); for “TTGTTGGGTGCTGAATTGCTGATGTGGTGGGGTGACATGACGGAGTCACCTAGTGCAG”: 12500 fluorescence intensity (a.u.).
For the sequence “ATGTATGCACGATGTGAGTGTCCGTGTTTGTAATGTGTTTCGGAGTCACCTAGTGCAG”, the binding signal is 11300 fluorescence intensity (a.u.).
The value for “ACCTACTCACAATCACAGAATCACATCATAACATTATTGTCGGAGTCACCTAGTGCAG” was 9160 fluorescence intensity (a.u.); that for “CCTGCCATGTCATGTTTGTACCTAGATACCAGGTATGACGCGGAGTCACCTAGTGCAG” was 8960 fluorescence intensity (a.u.).
Regarding “AGATGTTTCCGCTGATACTTTGATACGTCGTCCTTATTTGCGGAGTCACCTAGTGCAG”, the binding signal was 10800 fluorescence intensity (a.u.).
The same measure for “CCGATTCCCTGCCGCATCTGCCCGTTGCCCTCGCGCCCGGCGGAGTCACCTAGTGCAG”: 8880 fluorescence intensity (a.u.); for “TGCAGATTTGGTTTTTCTTTTTTTTCGCACGTTCTCTTTCCGGAGTCACCTAGTGCAG”: 15700 fluorescence intensity (a.u.); for “TATTTTTTGCTATTATCTTTCGTGTAAGCTATTTCTCTATCGGAGTCACCTAGTGCAG”: 9170 fluorescence intensity (a.u.).
The value for “TATATATATATATATATATATATATAGAAATTAAGTCAAACGGAGTCACCTAGTGCAG” was 8940 fluorescence intensity (a.u.); that for “CAGTGCGTATTTGCAATATATATATATAGGAAAGTTTCTTCGGAGTCACCTAGTGCAG” was 9390 fluorescence intensity (a.u.).
The value for “AAACGGTGCGTTTTTTGCAAAAAAATTCTATAGGAAAGTTCGGAGTCACCTAGTGCAG” was 63900 fluorescence intensity (a.u.).
“GTGTGTGTTTTTGCAAAAGTTTTCTATAGAAAAGTTACATCGGAGTCACCTAGTGCAG”: the binding signal was 8210 fluorescence intensity (a.u.).
The value for “AATTCAAATTCATACTGTTCAAACAAAGTCATATAGAAAACGGAGTCACCTAGTGCAG” was 28600 fluorescence intensity (a.u.).
The value for “TTTTTATACTGTTGGTACATATTCAAATTTGTCAAACATTCGGAGTCACCTAGTGCAG” was 8960 fluorescence intensity (a.u.); that for “TCCTGTGCCTCTCTCATGGTGTGGGTGTCTGTGTCTTTGACGGAGTCACCTAGTGCAG” was 9040 fluorescence intensity (a.u.).
Consider “AAGGTGGGGTCATCATAAATATTTTTTAAGTGAAAATTTTCGGAGTCACCTAGTGCAG”, for which the binding signal was 9840 fluorescence intensity (a.u.).
The same measure for “AATGGATATCAGGATATGAAGCTCAAAGTTATCGGTTATTCGGAGTCACCTAGTGCAG”: 8240 fluorescence intensity (a.u.); for “CTATGAAGTTAAAAATACGCTCATCAGAAAGGATATATTTCGGAGTCACCTAGTGCAG”: 57200 fluorescence intensity (a.u.); for “GGTTGAGGCTGTTTTCCGATCGTTCCGACCGTTTTCATCCCGGAGTCACCTAGTGCAG”: 8700 fluorescence intensity (a.u.).
As for “GCCAACCGCATGCCGTCCCCGATGCCGCCCGCCGTCAACCCGGAGTCACCTAGTGCAG”, the binding signal is 8290 fluorescence intensity (a.u.).
The same measure for “ATATTACTGGTGTTTACTTGCTTTTCTTTTTTTAAAAAAACGGAGTCACCTAGTGCAG”: 9160 fluorescence intensity (a.u.).
The value for “ATATAAGGGATTTTGAGTTTTTGATTGCAACGTTTGACCACGGAGTCACCTAGTGCAG” was 8550 fluorescence intensity (a.u.); that for “TATGCATCACCTCGTAATCCACAACTGACTTACCCTTTCTCGGAGTCACCTAGTGCAG” was 12300 fluorescence intensity (a.u.).
In the case of “CTTTTGTGCTCATCTGAACTTCTGAAGTATCATAAAGAAGCGGAGTCACCTAGTGCAG”, the binding signal is 31400 fluorescence intensity (a.u.).
Take “TGGTGTGTTTTTTGGGATGTTTCGGTAGGTATTTTGTGATCGGAGTCACCTAGTGCAG”: the binding signal was 12000 fluorescence intensity (a.u.).
The same measure for “TGTGGATGATGGTATTTTTTTTCCTTTTTCCTAGTTACGACGGAGTCACCTAGTGCAG”: 9100 fluorescence intensity (a.u.); for “TTCATATACACATATAGTTTTACATATTTCATATTTTTTTCGGAGTCACCTAGTGCAG”: 9360 fluorescence intensity (a.u.); for “TCAAAGGTTGGTTTGATTTGTTGCTATTTGTTGGTTTGATCGGAGTCACCTAGTGCAG”: 8630 fluorescence intensity (a.u.).
Regarding “ATTTTGCCCCTTGTTGATCACCACAGAAGAACATGTGCTACGGAGTCACCTAGTGCAG”, the binding signal was 9790 fluorescence intensity (a.u.).
The value for “TCACCTGATCAAGTACGCGTTTTTGGCCCTCAAAAGTATTCGGAGTCACCTAGTGCAG” was 8120 fluorescence intensity (a.u.).
The value for “ATAGGAGGGGTCATATTAGTAGGGTTTTTTTTGGACGGAGCGGAGTCACCTAGTGCAG” was 8260 fluorescence intensity (a.u.); that for “GTGCTACCTCCATCCCAATATACTTGTCGTTTTAAGTTTTCGGAGTCACCTAGTGCAG” was 11800 fluorescence intensity (a.u.); that for “TGTACTTCAAAAATTTACTTTACCGTGTGTTTTATTTTTTCGGAGTCACCTAGTGCAG” was 9650 fluorescence intensity (a.u.).
For “GCTGGGAGTTAGAACGGTGATCCATCTAGATGTAATGGTCCGGAGTCACCTAGTGCAG”, the binding signal was 8740 fluorescence intensity (a.u.).
The value for “GCGGTGGTGGTGGGCTTAGTGGAGGCGGAGGCGGCTGAGGCGGAGTCACCTAGTGCAG” was 17400 fluorescence intensity (a.u.).
